According to PubChem BioAssay AID1347414 (National Center for Advancing Translational Sciences (NCATS), 2020):
Records with an inconclusive call do not appear. The source made the active and inactive calls. The call rests on the fitted dose curve; in most records, active means well fitted inhibition curve with a large enough effect; inconclusive means small, poorly fitted or top-dose-only effect; inactive means no such curve, though single readings can be large or run the other way.

Assay: qHTS to identify inhibitors of the type 1 interferon - major histocompatibility complex class I in skeletal muscle: Secondary screen by immunofluorescence; further: nearly all actives have a fitted effect of over 70% in size;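 on activity change, negative = inhibition: digitonin at 100 µM served as the cytotoxic control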
Details: C25cl48 myoblasts, IFN-b induced HLA-ABC immunofluorescence, 24 h, Viability; series mostly up to 49.8 µM; activity change, negative = inhibition: at the top concentration
Procedure, shortened: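 HLA-ABC immunofluorescence, with nuclear and cell-body stains, was quantified by laser scanning cytometry. Read-out followed 24 h of IFN-beta (4.0 ng/ml) stimulation of C25cl48 human myoblasts with compounds titrated 1:3 over 11 points from 50 uM, with ruxolitinib as inhibitor control.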
On the % scale 0 is the no-effect control and ±100 the full control effect; potency means the concentration at half of the fitted maximal effect.

Compound | activity change, negative = inhibition | Potency
C[C@]12CCC(=O)C=C1CC[C@H]1[C@@H]3CC[C@](O)(C(=O)CO)[C@@]3(C)C[C@H](O)[C@@]12F | 7.29% (inactive) | 
CC(C)(C)c1nc(-c2cccc(NS(=O)(=O)c3c(F)cccc3F)c2F)c(-c2ccnc(N)n2)s1 | 9.89% (inactive) | 
COCCN1CCN(Cc2ccc(-c3n[nH]c4c3C(=O)c3c(NC(=O)NN5CCOCC5)cccc3-4)cc2)CC1 |  | 20.5 µM (active)
Cc1ccc(C(=O)Nc2ccc(CN3CCN(C)CC3)c(C(F)(F)F)c2)cc1C#Cc1cnc2[nH]ncc2c1 |  | 12.9 µM (active)
COC(=O)c1nc(Cl)c(Cl)nc1N |  | 9.13 µM (active)
CC(=O)c1ccc2c(c1)c1cc(C(C)=O)ccc1n2CCNC(C)C | 3.4% (inactive) | 
N#CC[C@H](C1CCCC1)n1cc(-c2ncnc3[nH]ccc23)cn1 | -5.42% (inactive) | 
CC1=C(CO)C(=O)O[C@@H]([C@@H](C)[C@H]2CC[C@H]3[C@@H]4C[C@H]5O[C@]56[C@@H](O)C=CC(=O)[C@]6(C)[C@H]4CC[C@]23C)C1 |  | 2.05 µM (active)
CC[C@@]1(O)C(=O)OCc2c1cc1n(c2=O)Cc2cc3c(CN(C)C)c(O)ccc3nc2-1 | -1.12% (inactive) | 
CC(C)c1cc(-c2n[nH]c(=O)n2-c2ccc3c(ccn3C)c2)c(O)cc1O | 3.75% (inactive) | 
O=C(/C=C\n1cnc(-c2cc(C(F)(F)F)cc(C(F)(F)F)c2)n1)NNc1cnccn1 | -8.84% (inactive) | 
COC(=O)Nc1nc2ccc(C(=O)c3ccc(F)cc3)cc2[nH]1 | -16.8% (inactive) | 
CC(/C=C/C(=O)NO)=C\[C@@H](C)C(=O)c1ccc(N(C)C)cc1 | -16.9% (inactive) | 
CC(C)(C)c1ccc(S(=O)(=O)/C=C/C#N)cc1 |  | 3.24 µM (active)
CCCOc1ccc2nc(NC(=O)OC)[nH]c2c1 | -8.07% (inactive) | 
O=C(/C=C/C#Cc1cccc(NS(=O)(=O)c2ccccc2)c1)NO | -5.42% (inactive) | 
Cc1ccc(-c2ncn(-c3ccc(Nc4nccc(-c5cccc(N6CCOCC6)c5)n4)cc3)n2)cn1 | -0.586% (inactive) | 
O=C(/C=C/c1ccc(CN(CCO)CCc2c[nH]c3ccccc23)cc1)NO | -3.46% (inactive) | 
Cc1sc2c(c1C)C(c1ccc(Cl)cc1)=N[C@@H](CC(=O)Nc1ccc(OCCOCCOCCOCCNc3cccc4c3C(=O)N(C3CCC(=O)NC3=O)C4=O)cc1)c1nnc(C)n1-2 (some centres not stated) | 22.8% (inactive) | 

Compound | activity change, negative = inhibition | Potency
Cc1cc(Nc2cc(CN3CCOCC3)c3nc(C)c(Cc4ccc(Cl)cc4F)n3n2)n[nH]1 |  | 20.5 µM (active)
CC(=O)c1cnc2ccc(-c3cc(Cl)c(O)c(Cl)c3)nc2c1NC1CCC(CN(C)C)CC1 (configuration not stated) |  | 14.5 µM (active)
CNC(=O)c1ccc(Nc2ncc(C(F)(F)F)c(NCc3nccnc3N(C)S(C)(=O)=O)n2)cc1 | -9.86% (inactive) | 
CN1CCN(c2cccc(Nc3nc4c(-c5ccc(S(C)(=O)=O)cc5)cccn4n3)c2)CC1 | -24.5% (inactive) | 
CC(C)c1c2cc(-c3ccnc(NC4CCC(NC5CCOCC5)CC4)n3)ccc2nn1C (configuration not stated) | -7.1% (inactive) | 
C=CC(=O)N1CCc2ccc(-n3c(=O)ccc4cnc5ccc(-c6cnn(C)c6)cc5c43)cc21 |  | 16.2 µM (active)
CC(C)(C)CC(=O)OCC(=O)[C@@]1(O)CC[C@H]2[C@@H]3CCC4=CC(=O)C=C[C@]4(C)[C@H]3[C@@H](O)C[C@@]21C | -16.5% (inactive) | 
CC1(C)CC(=O)c2c(C(F)(F)F)nn(-c3ccc(C(N)=O)c(NC4CCC(OC(=O)CN)CC4)c3)c2C1 (configuration not stated) | 1.4% (inactive) | 
CC[C@@]1(O)C(=O)OCc2c1cc1n(c2=O)Cc2c-1nc1cc(F)c(C)c3c1c2[C@@H](N)CC3 | 21.5% (inactive) | 
C=CC(=O)N1CC/C(=C\c2ccc(F)c([N+](=O)[O-])c2)C(=O)/C(=C/c2ccc(F)c([N+](=O)[O-])c2)C1 |  | 0.408 µM (active)
CC[C@]1(O)C[C@H]2CN(CCc3c([nH]c4ccccc34)[C@@](C(=O)OC)(c3cc4c(cc3OC)N(C=O)[C@H]3[C@@](O)(C(=O)OC)[C@H](OC(C)=O)[C@]5(CC)C=CCN6CC[C@]43[C@@H]65)C2)C1 | 3.97% (inactive) | 
Cc1ccc(C(N)=O)cc1Nc1nccc(-c2cn(C(C)C)c3cnccc23)n1 | 0.513% [at 99.5 µM] (inactive) | 
O=C(/C=C/c1ccc2ccc(C(F)(F)F)cc2n1)c1ccncc1 |  | 3.64 µM (active)
O=C(/C=C/c1cccc(S(=O)(=O)Nc2ccccc2)c1)NO | -0.722% (inactive) | 
CCS(=O)(=O)Nc1ccc(Oc2ccc(F)cc2F)c(-c2cn(C)c(=O)c3[nH]ccc23)c1 | 8.42% (inactive) | 
Cn1ncc2cc(-c3cnc(N)c(Cl)c3N3CCC4(CCNC4=O)CC3)ccc21 | -17.9% (inactive) | 
CCC(=C/[C@H](C)C/C=C/C(C)=C/[C@@H](C)C(=O)[C@@H](C)[C@H](O)[C@@H](C)C/C(C)=C/C(=O)O)/C=C/[C@@H]1OC(=O)C=C[C@@H]1C | 3.28% (inactive) | 
COc1ccc(F)c(F)c1C(=O)c1cnc(NC2CCN(S(C)(=O)=O)CC2)nc1N | 1.88% (inactive) | 
